Five compounds from PubChem BioAssay can be followed below.

Activity calls are given as the source filed them.

Experiment [1] is described as follows: binders of probe aFSTL3 on microarray, primary screen, stem cell growth factor project, biochemical, small-molecule microarray, fluorescence 635/667 (AID 1064).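 Further: measures binding of the biotinylated anti-FSTL3 antibody to printed compounds.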 The following applies: higher = more signal.
Experiment [2] is described as follows: binders from COS7 lysate, DM2A8 probe, primary screen, torsin A project, cell lysate, small-molecule microarray, fluorescence 635/667 (AID 1065). The following applies: higher = more signal, COS7 lysate expressing mutant human TOR1A.
Experiment [3] in a line: binders of probe aFGF2 on microarray, primary screen, stem cell growth factor project, biochemical, small-molecule microarray, fluorescence 635/667 (AID 1067).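 Further: measures binding of biotinylated aFGF2 protein to printed compounds on slides; z-score merges feature fluorescence and signal-to-noise across triplicate slides.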 The following applies: higher = more signal.
The nature of experiment [4]: binders of probe aFGF10 on microarray, primary screen, stem cell growth factor project, biochemical, small-molecule microarray, fluorescence 635/667 (AID 1071).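 Further: score merges 667 nm spot intensity and signal to noise from triplicate slides.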 The following applies: higher = more signal.
Experiment [5] has as its target Neurogenic locus notch homolog protein 2 (Homo sapiens) (UniProt Q04721). As to the kind of experiment: Notch2 binders on small-molecule microarrays, primary screen, biochemical, small-molecule microarray, 635 nm fluorescence, stem cell growth factors (AID 1073). The note with it: Notch2 binding, higher = more signal.
Experiment [6] has as its target Pro-neuregulin-1, membrane-bound isoform (Homo sapiens) (UniProt Q02297). As to the kind of experiment: NRG1 binders on small-molecule microarrays, primary screen, psychiatric disease protein project, biochemical, small-molecule microarray, fluorescence 635/667 (AID 1075).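 Further: score combines 667 nm spot fluorescence with signal to noise.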 The note with it: NRG1 binding, 635 nm fluorescence, higher = more signal.
Experiment [7] deals with Neuregulin-1 EGF-like domain. The experiment in a line: binders of neuregulin-1 EGF-like domain, primary screen, biochemical, small-molecule microarray, 635 nm fluorescence (AID 1081).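 Further: binding of the protein to compounds printed on small-molecule microarray slides.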 The following applies: small-molecule microarray binding, higher = more signal.
Experiment [8] is described as follows: FRG1 promoter luciferase signal modulators, primary screen, FRG1 inhibition for FSHD, cell-based, C2C12 myotubes, firefly/Renilla luciferase, luminescence (AID 1084). The following applies: higher = more signal, called active from +8 up or from −8 down.
Experiment [9] can be described thus: binders of probe aFST on microarray, primary screen, stem cell growth factor project, biochemical, small-molecule microarray, fluorescence 635/667 (AID 1086).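 Further: score merges 667 nm fluorescence with signal-to-noise of each printed compound spot.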 The note with it: higher = more signal.
Experiment [10] is described as follows: binders of probe aHhip on microarray, primary screen, stem cell growth factor project, biochemical, small-molecule microarray, fluorescence 635/667 (AID 1087).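 Further: score merges spot fluorescence at 667nm with spot signal to noise ratio.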 The following applies: higher = more signal.
Experiment [11] concerns PRMT1 (protein arginine N-methyltransferase 1). The experiment in a line: PRMT1 binders on small-molecule microarrays, primary screen, biochemical, small-molecule microarray, 635 nm fluorescence (AID 1088).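 Further: binding of Prmt1 protein to compounds spotted on small-molecule microarray slides.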 The note with it: small-molecule microarray binding, higher = more signal.
Experiment [12] in a line: yeast growth modulation, basal conditions, primary screen, YJM789 clinical isolate, OD600, 24 h (AID 1089).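 Further: growth of clinical yeast isolate S. cerevisiae YJM 789 seeded 1000 cells per well; test concentration not given here.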 The note with it: S. cerevisiae YJM789 growth, higher = more signal, called active from +8 up or from −8 down.
Experiment [13] is described as follows: fission yeast growth modulation, primary screen, strain 972, OD600, 24 h, no modulator (AID 1090).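 Further: basal condition with compound alone and no growth modifier present; test concentration not given here.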 The following applies: S. pombe 972 growth, higher = more signal, called active from +8 up or from −8 down.
The nature of experiment [14]: S. cerevisiae growth modulation with rapamycin, primary screen, strain BY4716, OD600, 96 h (AID 1091). Further: test concentration not given here. The note with it: higher = more signal, called active from +8 up or from −8 down.
Experiment [15] deals with Torsin-1A-interacting protein 2 (Homo sapiens) (UniProt Q8NFQ8). As to the kind of experiment: LULL1 binders on small-molecule microarray, primary screen, cell lysate, human LULL1 lysate, 635/667 nm fluorescence (AID 1092).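 Further: score merges per-feature 667 nm fluorescence with signal-to-noise.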 The following applies: hLULL1 lysate binding, 635 nm fluorescence, higher = more signal.
Torsin-1A-interacting protein 2 (Homo sapiens), sequence (Q8NFQ8 whole entry, looked up): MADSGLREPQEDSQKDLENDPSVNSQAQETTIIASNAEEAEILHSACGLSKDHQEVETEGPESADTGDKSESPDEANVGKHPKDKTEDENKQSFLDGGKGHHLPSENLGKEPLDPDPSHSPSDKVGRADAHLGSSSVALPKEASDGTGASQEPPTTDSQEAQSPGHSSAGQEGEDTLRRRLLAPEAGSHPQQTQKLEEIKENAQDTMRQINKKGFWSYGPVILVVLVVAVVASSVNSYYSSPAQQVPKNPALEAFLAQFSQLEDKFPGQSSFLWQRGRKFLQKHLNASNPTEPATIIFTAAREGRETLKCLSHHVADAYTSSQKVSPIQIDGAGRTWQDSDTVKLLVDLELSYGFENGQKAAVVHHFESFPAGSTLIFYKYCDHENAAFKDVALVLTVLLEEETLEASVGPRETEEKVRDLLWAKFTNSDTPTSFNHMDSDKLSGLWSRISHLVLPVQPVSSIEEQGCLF
A short description of experiment [16]: E. coli growth modulation, two-sided OD650, primary screen, E. coli filamentation project, strain DRC41, 24 h (AID 1093).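 Further: MC1000 strain lacking acrAB efflux and sulA so SOS filamentation is blocked; test concentration not given here.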 The note with it: OD650, 24 h, higher = more signal, called active from +8 up or from −8 down.
The nature of experiment [17]: small-molecule microarray binders of probe aLefty2, primary screen, biochemical, biotinylated probe, 635/667 nm fluorescence (AID 1094).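 Further: score merges spot fluorescence near 667 nm with spot signal-to-noise ratio.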 The following applies: higher = more signal.
In experiment [18] the test system is Noggin (protein binding on small-molecule microarray). As to the kind of experiment: Noggin binders on small-molecule microarray, primary screen, biochemical, 635/667 nm fluorescence (AID 1095).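 Further: score merges 667 nm feature fluorescence with signal to noise over triplicate slides.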 The note with it: 635 nm fluorescence, higher = more signal.
Experiment [19] addresses Neurogenic locus notch homolog protein 3 (Homo sapiens) (UniProt Q9UM47). As to the kind of experiment: NOTCH3 binders on small-molecule microarray, primary screen, biochemical, 635/667 nm fluorescence (AID 1096). The note with it: NOTCH3 binding, 635 nm fluorescence, higher = more signal.
Experiment [20] in a line: small-molecule microarray binders of probe aEGFR, primary screen, biochemical, biotinylated probe, 635/667 nm fluorescence (AID 1097).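 Further: probe is a biotinylated anti-EGFR antibody binding compounds printed on slides; score combines fluorescence near 667 nm and signal to noise of each spot.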 The following applies: higher = more signal.

Neurogenic locus notch homolog protein 3 (Homo sapiens), sequence (Q9UM47 whole entry, looked up): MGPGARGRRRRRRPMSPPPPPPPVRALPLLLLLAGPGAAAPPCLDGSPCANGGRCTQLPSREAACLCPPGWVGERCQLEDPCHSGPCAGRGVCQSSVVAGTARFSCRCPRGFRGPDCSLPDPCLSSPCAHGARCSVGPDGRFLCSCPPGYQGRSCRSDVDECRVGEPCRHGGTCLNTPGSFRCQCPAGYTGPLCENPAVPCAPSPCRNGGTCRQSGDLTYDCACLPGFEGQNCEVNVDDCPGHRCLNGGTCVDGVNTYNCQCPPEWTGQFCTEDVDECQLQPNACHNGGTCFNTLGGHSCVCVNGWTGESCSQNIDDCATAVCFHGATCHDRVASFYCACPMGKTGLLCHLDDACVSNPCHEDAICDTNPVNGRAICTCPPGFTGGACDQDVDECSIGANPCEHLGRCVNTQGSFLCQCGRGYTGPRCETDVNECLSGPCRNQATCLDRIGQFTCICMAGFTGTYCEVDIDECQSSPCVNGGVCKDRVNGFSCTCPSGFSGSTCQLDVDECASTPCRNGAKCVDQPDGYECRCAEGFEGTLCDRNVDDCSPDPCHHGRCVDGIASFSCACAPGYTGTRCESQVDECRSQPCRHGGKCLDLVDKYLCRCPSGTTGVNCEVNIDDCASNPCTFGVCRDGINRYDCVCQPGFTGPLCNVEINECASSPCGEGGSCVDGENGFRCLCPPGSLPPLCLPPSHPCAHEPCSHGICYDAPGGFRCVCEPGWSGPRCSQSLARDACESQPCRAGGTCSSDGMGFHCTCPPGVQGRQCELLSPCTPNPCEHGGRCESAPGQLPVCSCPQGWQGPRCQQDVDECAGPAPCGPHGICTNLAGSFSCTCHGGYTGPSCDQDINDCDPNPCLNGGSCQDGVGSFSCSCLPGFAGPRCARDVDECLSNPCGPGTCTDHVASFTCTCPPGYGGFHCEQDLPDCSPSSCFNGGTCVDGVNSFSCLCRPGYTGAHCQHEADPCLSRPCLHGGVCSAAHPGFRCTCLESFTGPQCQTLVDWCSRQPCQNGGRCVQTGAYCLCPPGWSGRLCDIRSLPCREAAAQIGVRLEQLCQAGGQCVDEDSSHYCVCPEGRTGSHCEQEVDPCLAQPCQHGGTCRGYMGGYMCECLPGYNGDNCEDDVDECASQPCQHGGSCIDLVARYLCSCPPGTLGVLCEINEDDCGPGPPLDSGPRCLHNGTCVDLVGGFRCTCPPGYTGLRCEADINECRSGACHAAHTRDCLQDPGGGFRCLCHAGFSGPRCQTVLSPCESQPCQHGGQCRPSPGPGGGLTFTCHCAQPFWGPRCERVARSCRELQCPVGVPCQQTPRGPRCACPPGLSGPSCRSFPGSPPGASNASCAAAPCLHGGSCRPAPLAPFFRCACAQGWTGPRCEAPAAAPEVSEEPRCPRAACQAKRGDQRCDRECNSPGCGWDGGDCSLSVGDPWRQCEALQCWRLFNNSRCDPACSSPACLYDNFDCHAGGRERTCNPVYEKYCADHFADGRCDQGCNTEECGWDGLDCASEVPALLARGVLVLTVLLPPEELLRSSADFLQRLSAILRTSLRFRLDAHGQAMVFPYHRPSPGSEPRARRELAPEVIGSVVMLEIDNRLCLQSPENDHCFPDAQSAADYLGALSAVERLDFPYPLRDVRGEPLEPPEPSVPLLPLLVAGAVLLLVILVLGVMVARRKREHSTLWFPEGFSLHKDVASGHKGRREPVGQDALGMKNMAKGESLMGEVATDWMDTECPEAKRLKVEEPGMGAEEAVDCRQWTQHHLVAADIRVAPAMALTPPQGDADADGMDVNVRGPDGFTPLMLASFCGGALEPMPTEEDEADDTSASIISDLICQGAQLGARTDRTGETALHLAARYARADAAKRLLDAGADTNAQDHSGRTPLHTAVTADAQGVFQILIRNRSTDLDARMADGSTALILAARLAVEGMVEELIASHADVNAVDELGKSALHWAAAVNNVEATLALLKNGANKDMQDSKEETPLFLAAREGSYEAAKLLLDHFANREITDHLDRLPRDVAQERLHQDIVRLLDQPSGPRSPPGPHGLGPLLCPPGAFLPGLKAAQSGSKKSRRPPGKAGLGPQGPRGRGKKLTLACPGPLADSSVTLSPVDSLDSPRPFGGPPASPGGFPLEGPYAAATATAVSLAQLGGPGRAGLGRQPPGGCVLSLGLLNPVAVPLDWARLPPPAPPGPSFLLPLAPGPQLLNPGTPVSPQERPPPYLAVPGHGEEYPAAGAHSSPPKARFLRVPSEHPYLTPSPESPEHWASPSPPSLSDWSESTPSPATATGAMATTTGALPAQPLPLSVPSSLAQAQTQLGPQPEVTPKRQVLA
Pro-neuregulin-1, membrane-bound isoform (Homo sapiens), sequence (Q02297 whole entry, looked up, the tested form may be a part, canonical isoform): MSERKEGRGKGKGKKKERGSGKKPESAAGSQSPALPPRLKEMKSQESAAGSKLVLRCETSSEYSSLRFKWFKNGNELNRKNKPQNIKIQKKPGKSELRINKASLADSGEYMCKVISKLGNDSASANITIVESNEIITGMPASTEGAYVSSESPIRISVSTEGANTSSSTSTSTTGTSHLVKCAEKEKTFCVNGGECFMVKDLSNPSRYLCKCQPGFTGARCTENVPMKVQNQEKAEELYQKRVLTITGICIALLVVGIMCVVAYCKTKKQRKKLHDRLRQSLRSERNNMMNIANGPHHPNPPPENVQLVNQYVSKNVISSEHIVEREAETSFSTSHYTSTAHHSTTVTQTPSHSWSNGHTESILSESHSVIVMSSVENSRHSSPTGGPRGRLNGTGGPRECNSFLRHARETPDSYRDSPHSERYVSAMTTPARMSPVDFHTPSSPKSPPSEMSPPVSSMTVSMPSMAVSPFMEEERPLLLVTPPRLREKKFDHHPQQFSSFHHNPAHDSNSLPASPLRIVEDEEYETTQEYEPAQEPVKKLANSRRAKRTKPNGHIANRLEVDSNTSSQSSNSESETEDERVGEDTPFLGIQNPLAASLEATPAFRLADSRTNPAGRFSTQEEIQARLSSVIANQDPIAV

Take `C=C(COC)/C(=C/C[C@@H](OC(=O)c1ccncc1)c1cccc(OCCO)c1)c1cc(C(=O)OC)ccc1OC`: the composite z-score was -0.278 in experiment [1]; 0.525 in experiment [2]; -0.0428 in experiment [3]; 1.06 in experiment [4]; 0.426 in experiment [5]; -0.142 in [6]. Also, the composite z-score in [7] was 1.38; in [9] it was -0.0671; in [10] it was -0.156; in experiment [11] it was 1.56; in [15], 0.512; in experiment [17] it was -0.205. Further, the composite z-score in experiment [18] is 1.32; in experiment [19], 0.841; in [20] it was -0.0022. Moreover, the z-score in experiment [8] is -3.79 (inactive); in experiment [12] it was -25.3 (active); in experiment [13], -20.2 (active); in [14], -4.36 (inactive); in experiment [16], 0.625 (inactive).
`COC(=O)[C@@]1(Cc2ccccc2)[C@H]2c3cc(C(=O)N4CCCC4)n(Cc4ccc(OC(F)(F)F)cc4)c3C[C@H]2CN1C(=O)c1ccccc1`: the composite z-score in experiment [1] is 1.38; in experiment [2] it was -0.277; in [3], 0.337; in [4] it was 0.42; in experiment [5], 1.72; in experiment [6] it was 1.62. For the same compound, the composite z-score was found to be 1.18 in experiment [7]; 1.73 in experiment [9]; 0.405 in experiment [10]; 0.325 in experiment [11]; 3.29 in [15]; 0.961 in [17]. The composite z-score in [18] came to 0.0283; in experiment [19] it was 1.04; in experiment [20], 0.647. Further, the z-score in [8] was 0.705 (inactive); in [12] it was 1.54 (inactive); in experiment [13], 1.5 (inactive); in experiment [14] it was 3.42 (inactive); in experiment [16], -1.43 (inactive).
In the case of `Cc1cc(C)c(C(O)C2C=CC3C(=O)N(c4ccccc4)C(=O)C3N2Nc2ccc([N+](=O)[O-])cc2)c(C)c1` (stereo not given), the composite z-score in [1] was determined as 0.0096; in experiment [2] it was 0.129; in experiment [3] it was 0.0748; in experiment [4], 0.453; in experiment [5], 1.68; in [6], 1.9. Also, the composite z-score was 1.36 in [7]; 1.51 in experiment [9]; -0.223 in experiment [10]; 1.54 in [11]; 3.73 in experiment [15]; 0.216 in [17]. The values for the composite z-score in experiment [18], in experiment [19] and in [20] were 0.525, 1.02 and 0.0225, respectively. For the same compound, the z-score in [8] is -0.625 (inactive); in experiment [12], -0.695 (inactive); in experiment [13] it was 0.957 (inactive); in [14], 2.16 (inactive); in experiment [16], 0.356 (inactive).
Turning to `COCCOC(=O)N1C(=O)[C@@]2(c3cc(C#CCCO)ccc31)[C@H](C(=O)N1CCc3cc(OC)c(OC)cc3C1)[C@H]1C(=O)O[C@H](c3ccccc3)[C@H](c3ccccc3)N1[C@@H]2c1ccc(OCCO)cc1`, the composite z-score was -0.392 in experiment [1]; 0.282 in [2]; -0.0867 in experiment [3]; 0.501 in [4]; 0.467 in experiment [5]; 0.007 in experiment [6]. In addition, the composite z-score in [7] was 1.16; in experiment [9], 0.242; in [10] it was -0.216; in experiment [11], 1.55; in experiment [15] it was 2.59; in experiment [17] it was -0.104. Besides, the figures for the composite z-score in [18], in experiment [19] and in [20] were 1.12, 1.07 and -0.0859, respectively. Besides, the z-score in experiment [8] was -0.561 (inactive); in [12] it was -1.17 (inactive); in experiment [13] it was -0.581 (inactive); in experiment [14], 2.59 (inactive); in experiment [16], 1.26 (inactive).
Turning to `CC(C)C(CO)N1C(=O)[C@@H]2[C@H]3C(=O)OCC=C[C@H]3OC23C=CCN(Cn2nnc4ccccc42)C(=O)[C@@H]13` (stereo not given in full), the composite z-score was 0.449 in experiment [1]; -0.292 in [2]; -0.192 in [3]; -0.579 in [4]; -1.06 in [5]; -0.78 in experiment [6]. For the same compound, the composite z-score is 0.332 in [7]; -0.499 in experiment [9]; -0.137 in [10]; -0.0697 in [11]; 0.704 in experiment [15]; -0.262 in experiment [17]. Also, the composite z-score in [18] was -2.09; in [19] it was -0.254; in [20], -0.2. In addition, the z-score in [8] is -0.194 (inactive); in experiment [12] it was 1.14 (inactive); in experiment [13], 1.13 (inactive); in [14], 0.779 (inactive); in experiment [16], 0.701 (inactive).
